Results on 15 compounds are retold here after PubChem BioAssay (NCATS).

A number with no mark means an inactive call. Calls come from the whole dose curve; as a rule, active = well fitted curve in the direction sought with a large enough effect; inconclusive = small, poorly fitted or top-dose-only effect, or another doubt; inactive = no such curve, though single readings can be large or run the other way.

This assay in a line: Cellular Toxicity (caspase-3) HUV-EC-C (AID 656). The conditions noted are these: HUV-EC-C cells, caspase-3 activation (apoptosis), vehicle = 0, 100 µM tamoxifen = 100%; series mostly up to 92.2 µM; caspase-3 activation: at the top concentration. From the text:
NIH Chemical Genomics Center [NCGC]
NIH Molecular Libraries Screening Centers Network [MLSCN]
National Institutes of Environmental Health Sciences [NIEHS]
National Toxicology Program [NTP]
We have developed a 1536-well cell-based assay for quantitative high throughput screening (qHTS) against a number of cell lines to determine in vitro caspase 3/7 of small molecules. This particular assay uses the HUV-EC-C cell line which is derived from normal human vascular endothelial cells.
NCGC Assay Protocol Summary:
The Caspase-Glo 3/7 assay (Promega) is a homogeneous method to measure caspase-3 and caspase-7 activities in cultured cells. The quantitation of caspase 3/7 activity is based on the cleavage of a peptide-aminoluciferin substrate. After caspase cleaves the substrate the free aminoluciferin is liberated and serves as the substrate of luciferase, which generates the light. The luminescent signal is proportional to amount of caspase 3/7 activity present.
Using the Caspase-Glo 3/7 assay, the amount of caspase 3/7 activity was measured in the HUV-EC-C cell line with complete culture medium following compound treatment for 16 hours. The assay was performed in opaque white 1536-well plates. In the screen, tamoxifen and doxorubicin were used as positive controls. Library compounds were measured for their ability to cause the activation of caspase 3/7 in the cell line, as reflected by an increase in luminescence signal, in a concentration-dependent manner. Data were normalized to the controls for basal activity (DMSO only) and 100% stimulation (100 uM tamoxifen). AC50 values were determined from concentration-response data modeled with the standard Hill equation.
qHTS protocol for caspase 3/7 assay in HUV-EC-C cell line
[Step] [Parameter] [Value] [Description]
1. Reagent; 5 uL; 1000 HUV-EC-C cells/well
2. Time; 5 hr; 37 °C incubation
4. Controls; 23 nL; Tamoxifen 0.23 uM to 100 uM & doxorubicin 7.0 pM to 100 uM
5. Time; 16 hr; 37 °C incubation
6. Reagent; 5 uL; Caspase-Glo 3/7 reagent
7. Time; 20 min; Room Temperature
8. Detection; Luminescence; Viewlux plate reader
Keywords: caspase 3/7, apoptosis, HUV-EC-C cell line, luminescence, NTPHTS, NTPHTS_NCGC, NIEHS, EPA, DSSTox, MLSMR, MLSCN, NIH Roadmap, qHTS, NCGC
`C=C[C@H]1CN2CC[C@H]1C[C@@H]2[C@@H](O)c1ccnc2ccc(OC)cc12`: the “caspase-3 activation” value was 4.9%.
For `Oc1c(Cl)cc(Cl)c(Cl)c1Cc1c(O)c(Cl)cc(Cl)c1Cl` the value was 0.315%; for `COc1ccc(C(=O)c2ccccc2)c(O)c1`, -0.63%.
On to `O=C(O)c1ccc(S(=O)(=O)N(Cl)Cl)cc1`, for which the “caspase-3 activation” value is 7.02%.
Consider `OC[C@H]1O[C@@H]2O[C@H]3[C@H](O)[C@@H](O)[C@@H](O[C@H]4[C@H](O)[C@@H](O)[C@@H](O[C@H]5[C@H](O)[C@@H](O)[C@@H](O[C@H]6[C@H](O)[C@@H](O)[C@@H](O[C@H]7[C@H](O)[C@@H](O)[C@@H](O[C@H]8[C@H](O)[C@@H](O)[C@@H](O[C@H]1[C@H](O)[C@H]2O)O[C@@H]8CO)O[C@@H]7CO)O[C@@H]6CO)O[C@@H]5CO)O[C@@H]4CO)O[C@@H]3CO`, for which the “caspase-3 activation” value was -3.04%.
For `CCOc1ccc(NC(C)=O)cc1` the value was -0.508%; for `NCCNc1cccc2ccccc12`, -0.131%.
To `CCCN(CCC)S(=O)(=O)c1ccc(C(=O)O)cc1` belongs 1.71%; to `CCCCC(CC)COC(=O)c1ccc(N(C)C)cc1` (stereo not given), -0.434%; to `COc1ccc(C(Cl)=C(c2ccc(OC)cc2)c2ccc(OC)cc2)cc1`, 4.91%.
On to `Oc1ccc(Cl)cc1Cc1cc(Cl)ccc1O`, for which the “caspase-3 activation” value was -6.76%.
To `CCOc1ccccc1C(N)=O` belongs 0.154%; to `COc1cc([C@H]2Oc3cc([C@H]4Oc5cc(O)cc(O)c5C(=O)[C@@H]4O)ccc3O[C@@H]2CO)ccc1O`, -1.33%; to `C/C=C/c1ccc(O)c(OC)c1`, 7.64%.
To `NC(=O)c1ccccc1O` belongs 2.05%.
